Source: PubChem (National Center for Advancing Translational Sciences (NCATS))
HT1080 IDH1KD tx = kills HT-1080 cells with IDH1 knockdown; hit rate 2% among 360,000; Potency, µM (titrated, usually from 46.1 µM), for the others: at the top dose activity, negative = toxicity, hits mostly cytotoxic; HT-1080 IDH1 knockdown viability, ATP luminescence, 48 h; AID 686971;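 further: potency means the concentration at half of the fitted maximal effect; 0% = DMSO wells and -100% = cell-free medium wells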
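Viability of IDH1-knockdown HT-1080 fibrosarcoma cells was assessed by CellTiter-Glo after 48 h at 37 °C with titrated compound; concentration-effect curves were classified by fit quality and response size.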
DT40 TDP1 CPT = growth inhibition of DT40 Tdp1-/-;hTDP1 cells with camptothecin (screen for TDP1 inhibitors); chicken DT40 Tdp1-/-;hTDP1 cells + 20 nM CPT, ATP luminescence, 48 h; Potency, µM (titrated, usually from 46.2 µM), without a hit: at the highest dose activity change, negative = growth inhibition, actives largely listed as inhibitors; hit rate 12% among 420,000; further: potency means the concentration at half of the fitted maximal effect; nearly all actives have a fitted effect of over 55% in size
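Chicken DT40 Tdp1-/- cells complemented with human TDP1, 400 cells/well, exposed to compounds plus 20 nM camptothecin for at least 48 h at 37 C; viability read as ATP content by CellTiter-Glo luminescence.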
uPA generation = blocks generation of uPA at the cell surface. cell surface uPA generation assay, qHTS. Potency, µM (series often up to 38.3 µM), for inactives: top-dose activity change, negative = inhibition, hits mostly inhibitors. hit rate 0.31% among 330,000. AID 540303; active means well fitted inhibition curve with a large enough effect; inconclusive means small, poorly fitted or top-dose-only effect; inactive means no such curve, though single readings can be large or run the other way; tested in mouse RAW 264.7 cells; further: potency means the concentration at half of the fitted maximal effect; nearly all actives have a fitted effect of over 55% in size
IL-1B inflam inh = blocks inflammasome-driven IL-1 beta release. activity change, % at 57.5 µM. THP-1 LPS/ATP IL-1B secretion, AlphaLISA, 16 h; stronger effect = lower value. AID 743279. hit rate 4.7% among 360,000; in the data active means activity change below about -50%; inconclusive means mostly about -30% to -49%
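Secreted IL-1B measured by AlphaLISA bead assay after 16 h compound exposure of THP-1 cells; compounds (final up to 57.5 uM) added 1 h before LPS (250 ng/mL) and ATP (1.25 mM) stimulation; lower signal means less secretion.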
TDP1 cell noCPT = qHTS for Inhibitors of human tyrosyl-DNA phosphodiesterase 1 (TDP1): qHTS in cells in absence of CPT | AID 686978, 2013 | Potency, µM (top dose mostly 46.2 µM), for the others: top-dose activity change, negative = growth inhibition, hits mostly inhibitors | hit rate 15% among 420,000 | DT40 Tdp1-/- hTDP1 cells, no CPT, ATP luminescence, 48 h; further: potency means the concentration at half of the fitted maximal effect; nearly all actives have a fitted effect of over 55% in size
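Chicken DT40 Tdp1-/- cells stably complemented with human TDP1 were seeded at 400 cells/well with DMSO in place of 20 nM camptothecin. After compound pinning, cells grew at least 48 hr at 37 °C; viability read by CellTiter-Glo luminescence.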
HT1080NT lethal = kills 2HG-producing HT-1080-NT fibrosarcoma cells. HT-1080-NT fibrosarcoma viability, CellTiter-Glo ATP luminescence, 48 h. Potency, µM (titrated, usually from 46.1 µM), inactives show at the highest dose activity, negative = less viability, usual class: cytotoxic. hit rate 1.6% among 360,000. AID 686970;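 further: NT is the 2HG producing partner of a matched IDH1 knockdown line; potency means the concentration at half of the fitted maximal effect; 0% = DMSO-treated cells and -100% = media-only wells without cells; nearly all actives have a fitted effect of over 55% in size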
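HT-1080-NT fibrosarcoma cells (2HG-overproducing), 750 cells/well in RPMI with 5% FBS, dosed after 2 h and incubated 48 h at 37C. CellTiter-Glo luminescence normalized to DMSO and no-cell wells; concentration-response curves fitted and classed.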
An asterisk follows results filed as active. This is a sample that favours compounds with a hit; in the whole collection about 19% have one here. Unless noted, the call rests on the fitted dose curve; in most records, active means well fitted curve in the direction sought with a large enough effect; inconclusive means small, poorly fitted or top-dose-only effect, or another doubt; inactive means no such curve, though single readings can be large; an effect the other way counts as inactive or inconclusive. Unless noted, on the % scale 0 is the no-effect control and ±100 the full control effect.

Results for COc1ccc(OC)c(CN2CCN(C(=O)c3cccc(S(=O)(=O)N(C)c4ccccc4)c3)CC2)c1 ?
HT1080 IDH1KD tx: -7%; DT40 TDP1 CPT: 18µM*; IL-1B inflam inh: -19; TDP1 cell noCPT: 13µM*; HT1080NT lethal: -10%

What do the screens show for `Cc1cc(N2CCCC2)nc2ccc(NC(=S)NCCCOC(C)C)cc12`?
HT1080 IDH1KD tx: -4%; DT40 TDP1 CPT: inconclusive; uPA generation: inconclusive; IL-1B inflam inh: -11; TDP1 cell noCPT: inconclusive; HT1080NT lethal: -7%

Results for CCCN1CCC(=O)N([C@H](CO)c2ccccc2)CC1 ?
HT1080 IDH1KD tx: 13%; DT40 TDP1 CPT: -3%; uPA generation: 11%; IL-1B inflam inh: 12; TDP1 cell noCPT: 1%; HT1080NT lethal: 13%

What do the screens show for `Cc1ccc(-c2nnc(Nc3ccc(F)cc3)c3ccccc23)cc1S(=O)(=O)NC(C)C`?
DT40 TDP1 CPT: inconclusive; TDP1 cell noCPT: 9.2µM*

What do the screens show for `O=C(Nc1ccc(C(=O)Nc2ccccc2Cl)cc1)c1cccnc1`?
HT1080 IDH1KD tx: 5.8µM*; DT40 TDP1 CPT: -22%; uPA generation: -5%; IL-1B inflam inh: -1; TDP1 cell noCPT: -28%; HT1080NT lethal: 8.2µM*

How did CN(c1ccccc1)S(=O)(=O)c1cccc(C(=O)Nc2ccc3c(c2)CCC3)c1 do in these assays?
HT1080 IDH1KD tx: -1%; DT40 TDP1 CPT: 5.2µM*; uPA generation: 1%; IL-1B inflam inh: 0; TDP1 cell noCPT: 2.6µM*; HT1080NT lethal: -1%

Results for Cc1ccc(-n2c(SCc3cccc(F)c3)nc3[nH]ncc3c2=O)cc1C ?
DT40 TDP1 CPT: 21µM*; TDP1 cell noCPT: 21µM*

What do the screens show for `COc1ccc(N(C)S(=O)(=O)c2cccc(C(=O)N3CCN(Cc4ccc5c(c4)OCO5)CC3)c2)cc1`?
HT1080 IDH1KD tx: -20%; DT40 TDP1 CPT: 23µM*; uPA generation: -12%; IL-1B inflam inh: -68*; TDP1 cell noCPT: 18µM*; HT1080NT lethal: -1%

How did CCn1nc(C)c(/C=N/NC(=S)Nc2ccc(Cl)cc2Cl)c1C do in these assays?
HT1080 IDH1KD tx: inconclusive; DT40 TDP1 CPT: 8.2µM*; uPA generation: -2%; IL-1B inflam inh: 14; TDP1 cell noCPT: 6.5µM*; HT1080NT lethal: -23%

What do the screens show for `COc1ccc(CN(C(=O)c2snc(C(N)=O)c2N)C(CC(C)C)C(=O)NC2CCCCC2)cc1` (centres undefined)?
HT1080 IDH1KD tx: inconclusive; DT40 TDP1 CPT: inconclusive; uPA generation: 1%; IL-1B inflam inh: -71*; TDP1 cell noCPT: inconclusive; HT1080NT lethal: -29%

Results for COc1ccccc1N=CC1=C(O)CC(c2ccccc2)CC1=O (centres undefined) ?
HT1080 IDH1KD tx: inconclusive; DT40 TDP1 CPT: 5.2µM*; uPA generation: 2%; IL-1B inflam inh: 0; TDP1 cell noCPT: 9.2µM*; HT1080NT lethal: inconclusive

Results for CCC[C@H]1CN(c2ccc(Br)cc2)C(=O)[C@@H]1CC(=O)Nc1ccccc1 ?
HT1080 IDH1KD tx: -2%; DT40 TDP1 CPT: inconclusive; IL-1B inflam inh: -11; TDP1 cell noCPT: inconclusive; HT1080NT lethal: -2%

What do the screens show for `CC(=O)c1ccc(N2CCN(C(=O)CCCc3nc4ccccc4s3)CC2)cc1`?
HT1080 IDH1KD tx: -4%; DT40 TDP1 CPT: 12µM*; uPA generation: -17%; IL-1B inflam inh: 156; TDP1 cell noCPT: 10µM*; HT1080NT lethal: -13%

Results for COc1ccc(CN2C(=O)C(CC(=O)NC3CCCCC3)CC(C(=O)N(C)C)=C2C)cc1 (centres undefined) ?
HT1080 IDH1KD tx: -4%; DT40 TDP1 CPT: inconclusive; IL-1B inflam inh: 9; TDP1 cell noCPT: -20%; HT1080NT lethal: -1%

Results for Cc1cccc(CS(=O)(=O)c2nnc([C@H](Cc3ccccc3)NC(=O)OC(C)(C)C)o2)c1 ?
HT1080 IDH1KD tx: 2.8µM*; DT40 TDP1 CPT: 1.3µM*; IL-1B inflam inh: inconclusive; TDP1 cell noCPT: 1.5µM*; HT1080NT lethal: 5µM*

Results for COc1ccc(Cn2ccnc2SCC(=O)Nc2ccccc2F)cc1 ?
HT1080 IDH1KD tx: 0%; DT40 TDP1 CPT: -16%; uPA generation: 6%; IL-1B inflam inh: -2; TDP1 cell noCPT: -12%; HT1080NT lethal: -1%

How did CCCN1CCc2c(sc(NC(=O)C3CCN(S(=O)(=O)c4cccs4)CC3)c2C(N)=O)C1 do in these assays?
HT1080 IDH1KD tx: -4%; DT40 TDP1 CPT: inconclusive; uPA generation: -1%; IL-1B inflam inh: -62*; TDP1 cell noCPT: inconclusive; HT1080NT lethal: -6%

What do the screens show for `O=C(Nc1ccccn1)c1ccco1`?
HT1080 IDH1KD tx: 6%; DT40 TDP1 CPT: -5%; uPA generation: 4%; IL-1B inflam inh: 8; TDP1 cell noCPT: -11%; HT1080NT lethal: 10%

What do the screens show for `NC1=NC(=O)/C(=C/C=C/c2cccs2)S1`?
HT1080 IDH1KD tx: -9%; DT40 TDP1 CPT: -21%; uPA generation: -8%; IL-1B inflam inh: -18; TDP1 cell noCPT: inconclusive; HT1080NT lethal: -13%

What do the screens show for `CCC(=O)c1c[nH]c(C(=O)NCc2ccco2)c1`?
HT1080 IDH1KD tx: 11%; DT40 TDP1 CPT: 1%; uPA generation: -4%; IL-1B inflam inh: 5; TDP1 cell noCPT: -5%; HT1080NT lethal: 16%

How did COc1ccc(N2CCN(c3nc4c(c(=O)n(C)c(=O)n4C)n3Cc3ccccc3)CC2)cc1 do in these assays?
HT1080 IDH1KD tx: -1%; DT40 TDP1 CPT: 23µM*; uPA generation: -6%; IL-1B inflam inh: -10; TDP1 cell noCPT: inconclusive; HT1080NT lethal: -17%

What do the screens show for `Cc1c(Cl)cccc1NC(=O)Nc1ccc(C(N)=O)cc1`?
HT1080 IDH1KD tx: 8%; DT40 TDP1 CPT: 6%; uPA generation: 7%; IL-1B inflam inh: 2; TDP1 cell noCPT: -24%; HT1080NT lethal: 9%

What do the screens show for `Cc1c[nH]c(=O)n(CCCN2CCN(c3ccccc3OCC(F)(F)F)CC2)c1=O`?
DT40 TDP1 CPT: -9%; TDP1 cell noCPT: inconclusive
